# Data published in ChEMBL document CHEMBL1201862, “PubChem BioAssay data set” (2004).
# The campaign covered roughly 400,000 compounds. About 2,100 (0.53%) were called active. Not shown: some 14% with an inconclusive outcome. This is one part of a sample in which actives are shown more often than they occur. How the calls were made is not given here.
# Target: Ataxin-2 (Homo sapiens) (UniProt Q99700)
# Assay: qHTS for Inhibitors of ATXN expression.
# Type: functional
# Chain of Ataxin-2 (Homo sapiens) (Q99700 whole entry): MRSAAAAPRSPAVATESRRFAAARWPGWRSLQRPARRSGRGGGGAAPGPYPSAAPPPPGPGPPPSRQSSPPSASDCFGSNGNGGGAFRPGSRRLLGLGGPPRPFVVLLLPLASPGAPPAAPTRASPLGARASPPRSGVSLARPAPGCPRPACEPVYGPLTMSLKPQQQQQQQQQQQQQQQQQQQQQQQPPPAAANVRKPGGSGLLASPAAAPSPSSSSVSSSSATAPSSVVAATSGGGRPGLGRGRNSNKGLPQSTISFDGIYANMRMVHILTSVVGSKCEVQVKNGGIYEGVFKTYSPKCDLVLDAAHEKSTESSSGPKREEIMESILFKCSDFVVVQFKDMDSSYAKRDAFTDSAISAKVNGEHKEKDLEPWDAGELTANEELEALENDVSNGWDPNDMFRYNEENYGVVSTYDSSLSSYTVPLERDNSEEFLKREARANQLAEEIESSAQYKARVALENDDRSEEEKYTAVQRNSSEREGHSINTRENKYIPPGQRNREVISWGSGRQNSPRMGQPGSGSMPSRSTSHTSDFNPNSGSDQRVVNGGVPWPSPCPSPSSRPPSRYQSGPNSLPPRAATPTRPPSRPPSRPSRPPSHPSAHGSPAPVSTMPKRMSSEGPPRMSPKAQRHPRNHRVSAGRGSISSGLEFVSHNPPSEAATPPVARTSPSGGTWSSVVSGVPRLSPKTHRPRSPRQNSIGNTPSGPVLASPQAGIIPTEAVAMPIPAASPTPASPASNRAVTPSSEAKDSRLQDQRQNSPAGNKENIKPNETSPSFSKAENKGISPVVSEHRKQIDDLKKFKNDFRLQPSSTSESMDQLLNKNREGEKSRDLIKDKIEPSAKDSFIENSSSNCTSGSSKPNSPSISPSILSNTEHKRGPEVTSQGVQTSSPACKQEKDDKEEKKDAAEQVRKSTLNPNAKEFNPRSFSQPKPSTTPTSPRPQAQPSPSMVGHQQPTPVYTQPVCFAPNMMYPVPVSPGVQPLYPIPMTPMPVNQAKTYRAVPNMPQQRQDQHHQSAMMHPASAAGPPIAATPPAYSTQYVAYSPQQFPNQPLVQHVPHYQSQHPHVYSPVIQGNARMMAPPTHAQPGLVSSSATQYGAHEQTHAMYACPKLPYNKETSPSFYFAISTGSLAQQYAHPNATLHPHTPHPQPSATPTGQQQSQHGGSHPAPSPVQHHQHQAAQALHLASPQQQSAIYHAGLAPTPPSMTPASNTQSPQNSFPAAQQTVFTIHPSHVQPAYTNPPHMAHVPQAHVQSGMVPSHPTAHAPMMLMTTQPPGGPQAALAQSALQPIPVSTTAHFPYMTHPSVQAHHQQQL
row,Structure (SMILES),Potency
1,COC(=O)c1cc(-c2cc(OC)ccc2OC)nc2c1c(=O)n(C)c(=O)n2Cc1ccccc1,inactive
2,CC(C)CC(=O)NC(=S)NCc1ccccc1,inactive
3,Cc1c(C)c(C)c(S(=O)(=O)N2CCNCC2)c(C)c1C,inactive
4,O=C(NCc1ccccc1)c1cc2ccc(O)cc2oc1=O,inactive
5,N#C/C(=C\c1cccnc1)c1nc2c(s1)CCCC2,inactive
6,CN(C)c1nc(NCc2ccccc2)nc(N/N=C/c2ccc(Cl)cc2Cl)n1,inactive
7,CC(C)N1C(=O)S/C(=C\c2ccc(-c3ccc(Cl)c(C(=O)O)c3)o2)C1=O,inactive
8,CCc1ccc(CNCc2c(C(=O)O)n(Cc3ccc(C)cc3)c3cc(C)ccc23)cc1,31.6 µM (active)
9,CCOC(=O)CNC(=O)C12CC3CC(C1)CC(c1ccc(C)cc1)(C3)C2,inactive
10,CCCCn1c(CNC(=O)C23CC4CC(CC(C4)C2)C3)nnc1SCC(=O)Nc1ccc(C)cc1,35.5 µM (active)
11,Cc1ccccc1NC(=O)c1nn(C)c(C(=O)Nc2ccccc2C)c1[N+](=O)[O-],inactive
12,CCOc1ccc(N2C(=O)/C(=C\c3ccc(OC)c(O)c3)S(=O)(=O)C2c2cccc([N+](=O)[O-])c2)cc1 (stereo not given),inactive
13,O=C(O)c1ccccc1Nc1ccc([N+](=O)[O-])cc1,inactive
14,COc1cc(/C=C2/C(=O)c3cccc([N+](=O)[O-])c3C2=O)c(Br)cc1O,22.4 µM (active)
15,Cc1nc(CS(=O)(=O)c2ccccn2)sc1C(=O)NNC(=O)c1ccccc1,inactive
16,O=C(c1ccccc1)c1sc(Nc2ccc3c(c2)OCO3)nc1-c1ccccc1,inactive
17,Brc1ccccc1C1CC(c2ccccc2)=Nc2ccccc2N1 (stereo not given),inactive
18,Cc1nn(CC(=O)NCCCN2CCCCC2)c(=O)c2cccn12,inactive
19,Cc1ccc2[nH]c(-c3ccc(SCC(=O)Nc4nnc(C)s4)nc3)nc2c1,23.8 µM (active)
20,N#Cc1c(N)n(CCOC(=O)c2cccc([N+](=O)[O-])c2)c2nc3ccccc3nc12,inactive
21,COC(=O)c1cc(=O)n(-c2ccc(F)cc2)/c(=N/c2ccc(F)cc2)s1,23.8 µM (active)
22,O=C1NC[C@@H](Cc2cccc3ccccc23)N(CCc2cc(C(F)(F)F)cc(C(F)(F)F)c2)C1=O,31.6 µM (active)
23,CCc1ccc(C(=O)c2cc3ccc(O)cc3oc2=O)cc1,inactive
24,COc1ccccc1OCc1ccc(C(=O)NC(C)c2ccccc2)o1 (stereo not given),inactive
25,Cc1ccc(C)n1NC(=O)c1ccc([N+](=O)[O-])cc1,inactive

row,Structure (SMILES),Potency
1,CCCn1c(=N)n(CC(=O)c2ccc([N+](=O)[O-])cc2)c2ccccc21,inactive
2,O=C(CN(c1cccc(C(F)(F)F)c1)S(=O)(=O)c1ccc(Cl)c([N+](=O)[O-])c1)NCc1ccccc1Cl,39.8 µM (active)
3,CC(Nc1nc(-c2ccc(F)cc2)cs1)c1nc2cc(Cl)c(N3CCCCC3)cc2n1CCCO (stereo not given),25.1 µM (active)
4,O=C(NCc1ccco1)c1cccc2c1C(=O)c1ccc(N3CCC(Cc4ccccc4)CC3)cc1S2(=O)=O,inactive
5,CCCSC(=S)c1c(C)nn(-c2ccccc2)c1O,22.4 µM (active)
6,Cc1ccc(S(=O)(=O)Nc2nc3n(n2)C(c2ccc(F)cc2)C=C(c2ccccc2)N3)cc1 (stereo not given),inactive
7,CC1(C)CC(=O)C=C(Nc2cccc(C(F)(F)F)c2)C1,inactive
8,O=C(c1ccccc1NS(=O)(=O)c1ccc([N+](=O)[O-])cc1[N+](=O)[O-])N1O[C@@H]2C=C[C@H]1C2,22.4 µM (active)
9,CCn1nc(NC(=O)c2ccco2)c2cc3cc(C)ccc3nc21,inactive
10,O=C(OCCC12CC3CC(CC(C3)C1)C2)c1ccc(NCc2cc(O)ccc2O)cc1,10 µM (active)
11,CC(C)OC(=O)CSc1nc(Cc2ccccc2)nc2ccccc12,inactive
12,COc1ccccc1N(C(C)=O)C1=C(Cl)C(=O)c2ccccc2C1=O,inactive
13,COc1ccc(C2=CC(c3cccc(C)c3)n3nnnc3N2)cc1 (stereo not given),inactive
14,Cc1ccc(C)c(Sc2ccc(S(=O)(=O)Nc3ccc(C(=O)O)cc3)cc2)c1,inactive
15,O=C1Nc2cc(C(=O)N3CCOCC3)ccc2S/C1=C/c1ccccc1F,inactive
16,C[C@@H]1CCCCO[C@@H](CN(C)CC2CCCCC2)[C@@H](C)CN([C@H](C)CO)C(=O)c2cc(NS(=O)(=O)c3ccc(Cl)cc3)ccc2O1,31.6 µM (active)
17,O=C(Cn1ncc(Cl)c(Cl)c1=O)c1ccc2c(c1)OCCO2,42.3 µM (active)
18,CCOc1ccc(Nc2nc3c(C)cccc3cc2C#N)cc1,inactive
19,COC(=O)C(=O)C/C(=N/Nc1ncnc2ccccc12)c1ccc(Cl)cc1,inactive
20,Cc1nc(CS(=O)(=O)c2ccccn2)sc1C(=O)NNC(=O)c1ccc(Cl)cc1,inactive
21,Cc1ccc2[nH]c3c(c2c1)CCCC3NCCO (stereo not given),inactive
22,CC(=O)c1c(C)[nH]c(C(=O)Nc2ccc(N3CCCCCC3)cc2)c1C,inactive
23,O=C(NN/C=C1/C(=O)N(c2ccc(Cl)cn2)C(=O)c2ccccc21)C1CC1,inactive
24,CC[C@]12c3[nH]c4ccccc4c3CCN1C(=O)C(CC(=O)NC/C=C(\C)CCC=C(C)C)C[C@@H]2C(=O)N1CCN(C(=O)c2ccco2)CC1 (stereo not given in full),31.6 µM (active)
25,Cc1ccc(-n2nc(C)c(C(=O)NCCCN3CCN(c4ccc(F)cc4)CC3)c2-n2cccc2)cc1,25.1 µM (active)

row,Structure (SMILES),Potency
1,Cc1ccc(Nc2nc(N)nc(CCl)n2)c(C)c1,14.1 µM (active)
2,COc1cc(/C=C2\C(=N)N3N=CSC3=NC2=O)cc(Br)c1OC(=O)c1ccco1,inactive
3,O=S(=O)(c1ccccc1)c1ccc(N2CCCCCC2)cc1,inactive
4,COc1cc2cc(C(N)=O)c(N)nc2cc1OC,inactive
5,COc1ccc(NC(=O)C2=CN3CCS(=O)(=O)N=C3C=C2)c(OC)c1,inactive
6,CCc1cccc2sc(N3CCN(C(=O)c4ccc([N+](=O)[O-])o4)CC3)nc12,39.8 µM (active)
7,COc1ccc(CC(=O)Nc2cccc(-c3nnc(-c4ccccc4)o3)c2)cc1OC,10 µM (active)
8,COc1cc(NS(=O)(=O)c2ccc3ccccc3c2)c2ncccc2c1,inactive
9,Cc1ccc(S(=O)(=O)N2CCN(C(=O)c3cc(S(=O)(=O)N4CCOCC4)c(Cl)cc3Cl)CC2)cc1,inactive
10,COc1ccc(C2=CC(c3ccc(OC)c(OC)c3)n3nnnc3N2)c(OC)c1 (stereo not given),inactive
11,CCOC(=O)c1c(N)n(CCOC(=O)c2cccs2)c2nc3ccccc3nc12,inactive
12,COc1cc(/C=C/C(=O)c2ccc3c(c2)OCO3)cc(Cl)c1O,inactive
13,COc1ccc(Cl)cc1CNCCCSc1ncccn1,inactive
14,O=C(Cn1ncc(Cl)c(Cl)c1=O)N1CCN(S(=O)(=O)c2ccc3ccccc3c2)CC1,35.5 µM (active)
15,Cc1ccc(S(=O)(=O)c2c(C)nn(C(C)(C)C)c2OC(=O)C(C)C)cc1,inactive
16,C=CCSc1nc2c(N)ncnc2n1C1OC(CO)C(O)C1O (stereo not given),inactive
17,CC(C)NCCCCOc1cccc(Br)c1,inactive
18,O=C(CSc1cccc2cccnc12)N/N=C/c1cccnc1,39.8 µM (active)
19,C=CCN(CC=C)C(=O)c1ccc(OC2CCN(S(=O)(=O)N(C)C)CC2)cc1,inactive
20,O=C(CSc1nc2cc(Cl)c(Cl)cc2[nH]1)c1ccc2c(c1)OCO2,inactive
21,CCC(C)NC(=O)c1cc2c(=O)n3cccc(C)c3nc2s1 (stereo not given),inactive
22,COc1cccc(NC(=O)N(Cc2cn(C)c3ccccc23)C2CCCCCC2)c1,39.8 µM (active)
23,Cc1ccc(NC(=O)C2OCCc3ccccc32)cc1C (stereo not given),inactive
24,NNC(=O)c1sccc1OCc1ccc(Cl)cc1Cl,inactive
25,CC1=CC(C)(C)Nc2ccc(OC(=O)CN3C(=O)c4ccccc4C3=O)cc21,25.1 µM (active)

row,Structure (SMILES),Potency
1,Fc1ccc(Br)cc1C1C=C(c2ccc(Br)cc2)Nc2nnnn21 (stereo not given),inactive
2,CC(=O)n1c(/C=N/c2ccccc2)c(O)c2ccccc21,inactive
3,O=C(CSc1cccc[n+]1[O-])c1cc(Cl)ccc1Cl,3.77 µM (active)
4,Cc1nc2ccc(NS(=O)(=O)c3c(F)cc(F)cc3Br)cc2s1,inactive
5,COCCCNC(=S)N/N=C/c1ccc2c(c1)OCO2,inactive
6,CCOCCCn1/c(=N/C(C)=O)c(C#N)cc2c(=O)n3ccccc3nc21,inactive
7,COc1ccccc1C1C2=C(CCCC2=O)N(CC(=O)O)C2=C1C(=O)CCC2,inactive
8,COc1ccc(-n2c(=O)/c(=C\c3cccs3)s/c2=C(/C#N)C(=O)NCCN2CCOCC2)cc1,inactive
9,CCCC(C)NC(=O)c1cc(S(=O)(=O)N2CCCCCC2)ccc1OC (stereo not given),inactive
10,CCOc1ccc(N2C(=O)/C(=C/Nc3ccnn3Cc3ccncc3)c3ccccc3C2=O)cc1,inactive
11,O=C1OC(C(=O)Nc2ccc(Cl)c(C(F)(F)F)c2)Cc2ccccc21 (stereo not given),inactive
12,Cc1ccc(C)c(OCC(O)CN2CCC(Cc3ccccc3)CC2)c1 (stereo not given),39.8 µM (active)
13,COc1cc(/C=C2\SC(=S)N(NC(=O)c3ccc(O)cc3)C2=O)ccc1O,12.6 µM (active)
14,CC1=C(C(=O)Nc2ccccn2)C(c2cn(C)nc2C)C2=C(O)CCCC2=N1 (stereo not given),inactive
15,COc1cccc(N2CCc3c(C)nc4ccc(Cl)cc4c32)c1,inactive
16,Clc1ccc(OCCCNCc2ccccc2)c(Br)c1,39.8 µM (active)
17,CN(C)c1ccc(/C=N/NC(=O)c2nnn(-c3nonc3N)c2COc2ccc(F)cc2)cc1,inactive
18,COc1cccc(CNC(=O)CCCc2nnc3n(C)c(=O)c4sccc4n23)c1,inactive
19,COC(=O)[C@@]1(Cc2ccc(F)cc2)[C@H]2c3cc(C(=O)N(C)C)n(Cc4ccc(C)o4)c3C[C@H]2CN1C(=O)c1ccccc1,35.5 µM (active)
20,CCCc1ccc(C(=O)NNc2cc(Cl)ccc2Cl)cc1,inactive
21,Cc1ccc(S(=O)(=O)N(C)CC(=O)NCC(c2ccc(F)cc2)N2CCOCC2)cc1 (stereo not given),inactive
22,Cc1ccc(-c2nc3ccccc3c(=O)o2)cc1,inactive
23,Cc1ccc(NC(=O)/C(C#N)=C/c2cc(C)n(-c3ccc(Br)cc3)c2C)cc1C,35.5 µM (active)
24,COc1ccc(C(=O)/C=C/c2ccc(O)cc2)c(O)c1CC=C(C)C,39.8 µM (active)
25,CCOC(=O)c1ccc(-c2ccc(/C=C(\C#N)C(=O)NCC3CCCO3)o2)cc1 (stereo not given),inactive
